PostGolgi ctrl: growth inhibition of yeast control strain, primary screen, counter-screen for post-Golgi transport modulator project. AID 738, 2007. inhibition, % at 10 µM. 5% of 98,000 active. efflux-deficient yeast background strain, growth absorbance A615, 16 h
PostGolgi yeast: phenotypic screen on post-Golgi transport, primary screen; post-Golgi transport phenotypic cell assay; inhibition, % at 10 µM; 0.9% of 98,000 active;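 also: yeast cells grown in 1536-well plates; yeast grown about 18 h at 30C before absorbance read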
CYP2C9 act: human CYP2C9 activators, primary screen, biochemical, luminescence; recombinant CYP2C9, luciferin-H conversion; active compounds read high; factor 1 = untreated enzyme, 0 = blocked; activation factor at 5 µM; 1.4% of 96,000 active;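 active = activation factor of 2 or more for CYP2C9 at a 5 µM dose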
Target sequence (P11712 whole entry, looked up): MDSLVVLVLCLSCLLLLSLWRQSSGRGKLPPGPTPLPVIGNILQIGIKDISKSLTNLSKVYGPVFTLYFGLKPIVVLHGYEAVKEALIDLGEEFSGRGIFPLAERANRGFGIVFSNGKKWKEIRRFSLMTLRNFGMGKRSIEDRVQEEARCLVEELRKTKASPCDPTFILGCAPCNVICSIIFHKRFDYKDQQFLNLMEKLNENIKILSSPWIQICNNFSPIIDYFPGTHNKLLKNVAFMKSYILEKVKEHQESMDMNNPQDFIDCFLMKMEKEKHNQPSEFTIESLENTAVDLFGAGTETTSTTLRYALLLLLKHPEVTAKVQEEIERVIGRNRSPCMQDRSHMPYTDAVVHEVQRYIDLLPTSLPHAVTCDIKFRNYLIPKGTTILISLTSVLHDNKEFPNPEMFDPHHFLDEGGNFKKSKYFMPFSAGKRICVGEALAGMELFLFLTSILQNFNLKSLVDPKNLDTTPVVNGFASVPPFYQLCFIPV
CYP2C9 inhib: blockers of cytochrome P450 2C9 activity – biochemical, luminescence, ADME assay, primary screen; CYP2C9 Supersomes, luciferin-H conversion; P11712; inhibition, % at 5 µM; 20% of 96,000 active;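 active = blocking of liver enzyme CYP2C9 beyond about 50% at 5 µM, limit read from the data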
CYP2C19 activ: human CYP2C19 activators, primary screen, biochemical, luminescence; 96,000 tested, under 10 active; activation factor at 5 µM; recombinant CYP2C19, luciferin-H EGE luminescence; active compounds read high; 0 = fully inhibited enzyme, 1 = untreated enzyme;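 active = activation factor of at least 2 at 5 µM in the primary screen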
CYP2C19 inhib: blockers of cytochrome P450 2C19 activity – biochemical, luminescence, ADME assay, primary screen; CYP2C19 Supersomes, luciferin-H EGE luminescence, 30 min; P33261; inhibition, % at 5 µM; 21% of 96,000 active;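 active = CYP2C19 inhibition above a set limit at 5 µM in the primary screen, cut at about 50% in these data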
Each line names hits and unclear results; the compound was inactive in the other large screens. An excerpt weighted towards active compounds, which were near 32% of everything screened. Rule as the data show it, unless noted: active = inhibition above about 30%; inactive = the rest.

Cc1ccc2nc(SCC(=O)Nc3cc(C)on3)[nH]c2c1	CYP2C9 inhib 78, CYP2C19 inhib 76
CCOC(=O)CN1C(=O)C(Sc2n[nH]c(-c3ccccc3)n2)CCc2ccccc21 (stereo not given)	CYP2C9 inhib 93, CYP2C19 inhib 89
COc1ccc(CCNC(=O)CSc2nc(-c3ccco3)cc(C(F)(F)F)n2)cc1OC	none
Cc1ccc(CN2CCC(C(=O)NCCC(C)C)CC2)o1	none
COc1ccc(N2CCN(c3nc(NCCO)nc(N4CCOCC4)n3)CC2)cc1	PostGolgi ctrl 31, CYP2C9 inhib 80, CYP2C19 inhib 59
O=S(Cc1ccccc1)CC(O)(c1ccc(Cl)cc1)c1ccc(Cl)cc1 (stereo not given)	CYP2C19 inhib 85
S=c1[nH]nc(CSCc2ccccc2Cl)n1-c1ccccc1	CYP2C9 inhib 76, CYP2C19 inhib 72
CCCCN(C)/C=N/c1c(C#N)cnn1-c1ccc(C)cc1	CYP2C9 inhib 60
Cc1nnc(C)n1/N=C/c1ccc(-c2ccccc2)cc1	none
O=C(NCc1ccc2c(c1)OCO2)c1ccc(C2SCC(=O)N2Cc2ccco2)cc1 (stereo not given)	CYP2C9 inhib 98, CYP2C19 inhib 67
COc1cc(CNCc2cccs2)ccc1OCc1cccs1	CYP2C19 inhib 50
Cc1[nH]c2ccccc2c1SCC(=O)N1CCN(c2ccccc2)CC1	none
COc1cc(-c2nnc(CSc3nnc4nc(C)cc(C)n34)o2)cc(OC)c1OC	none
O=C(CN(C(=O)Cn1nnc(-c2ccc(F)cc2)n1)C1CCCC1)NC1CCCC1	none
COc1ccc(/C=N/c2oc(-c3ccccc3)cc2C#N)cc1OC	CYP2C19 inhib 53.8
O=C(c1ccccc1)c1ccc(C(=O)N2CCN(c3ccc(F)cc3)CC2)o1	CYP2C9 inhib 81, CYP2C19 inhib 89
Cc1cc(C)c(S(=O)(=O)NCCn2ccc3ccccc32)c(C)c1	PostGolgi ctrl 57, CYP2C9 inhib 87
CC(C)CCn1cnc2c(cnn2-c2ccc(F)cc2)c1=O	none
COC(=O)c1ccccc1NC(=O)CSc1nnc(Cc2ccc(Cl)cc2)o1	CYP2C9 inhib 82.0, CYP2C19 inhib 90.6
COc1ccccc1N1CCN(/N=C/c2c(C)nn(-c3ccccc3)c2C)CC1	none
CCOc1ccc(NC(=O)CSc2nnc(C3CC3)n2N)cc1	none
N#C/C(=C\c1ccccc1)C(=O)NC(=O)Oc1ccccc1	CYP2C9 inhib 82
Nc1nonc1-c1noc(COc2ccccc2Cl)n1	CYP2C19 inhib 86
Cc1cc(NC(=O)c2ccccc2)ncc1NC(=O)c1ccco1	CYP2C9 inhib 56, CYP2C19 inhib 95
CCc1nc2sc3c(c2c(=O)n1NC(=O)CCl)CCCC3	CYP2C9 inhib 76
Cc1c(C(=O)O)sc(=S)n1CCOc1ccccc1	none
O=C1NC2(CCCCC2)N=C1c1ccc(Br)cc1	CYP2C19 inhib 57.1
COc1cc(NC(=O)C2CC(=O)NC3=C2C(=O)CCC3)c(OC)cc1Cl (stereo not given)	none
CCC(=O)NC(=S)Nc1cccc(NC(=O)c2ccccc2Cl)c1	none
Oc1ccccc1C1=Nc2ncnn2C(c2ccccc2)C1 (stereo not given)	CYP2C19 inhib 54
COc1ccc(-n2nc(C(=O)NCc3ccco3)c3ccccc3c2=O)cc1	none
CC(=O)Cn1c(N2CCC(Cc3ccccc3)CC2)nc2c1c(=O)[nH]c(=O)n2C	CYP2C19 inhib 50.4
CC(Sc1nnc2ccccn12)C(=O)Nc1ncc(Cl)cc1Cl (stereo not given)	none
COc1cccc(CSc2nnc(CSc3nc4nc(C)cc(C)n4n3)s2)c1	CYP2C19 inhib 98
CCCC(=O)Nc1nc(-c2ccc(OC)cc2)cs1	CYP2C9 inhib 95.8, CYP2C19 inhib 64.4
CCCn1c(N)c(C(=O)COC(=O)c2c(C)noc2C)c(=O)n(C)c1=O	CYP2C9 inhib 50.6
Cc1cc(C)n(-c2nnc(C)n2NS(C)(=O)=O)n1	none
CSCCC(NC(=O)c1ccccc1)C(=O)NCc1ccco1 (stereo not given)	PostGolgi ctrl 38
CCNC(=O)c1cc2c(=O)n3cccc(C)c3nc2n(CCc2ccccc2)c1=N	none
C=CCNC(=O)CCCOc1ccc(C)cc1	CYP2C9 inhib 60, CYP2C19 inhib 73
Cc1ccc(S(=O)(=O)c2c(N)n(Cc3ccco3)c3nc4ccccc4nc23)cc1	CYP2C9 inhib 69
COc1cc(NC(=O)CCn2c(=O)[nH]c3ccsc3c2=O)cc(OC)c1	none (no result: CYP2C9 act, CYP2C9 inhib, CYP2C19 activ, CYP2C19 inhib)
CCCCNS(=O)(=O)c1ccc(OC)cc1	none
Cc1ccc(S(=O)(=O)Cc2cccc(C(=O)N3CCOCC3)c2)cc1	none
Cc1ccc2c(Cl)cc(Cl)c(OCc3c(C)noc3C)c2n1	CYP2C19 inhib 67.1
Cc1cc[n+](-c2nc([O-])sc2/C=N/Nc2ccc([N+](=O)[O-])cc2)cc1	none
CCOc1ccc(Cc2nn[nH]n2)cc1	none
COc1ccc(OC)c(N(CC(=O)Nc2ccc3c(c2)OCO3)S(=O)(=O)c2ccccc2)c1	CYP2C9 inhib 100.0, CYP2C19 inhib 98.3
COc1ccc(-c2nc(C#N)c(NCCCn3ccnc3)o2)cc1OC	CYP2C9 inhib 86, CYP2C19 inhib 81
Nc1ccc(C(=O)c2ccccc2C(=O)O)cc1Cl	none
COc1ccccc1NC(=O)Nc1ccc2c(c1)OCCO2	CYP2C9 inhib 54, CYP2C19 inhib 82
Cc1ccc(OCC(=O)N/N=C\c2cn(C)c3ccccc23)c([N+](=O)[O-])c1	none
Nc1c(C(=O)NCc2ccc(Cl)cc2)sc2nc3c(c(C(F)(F)F)c12)CCC3	CYP2C9 inhib 61
CC(=O)c1ccc(NC(=O)CSC(C)C)cc1	none
CCOc1ccccc1CN1C(=O)c2ccccc2C1C(=O)NCC1CCCO1 (stereo not given)	none
O=C(Nc1ccc(N2CCOCC2)c(Cl)c1)c1ccc(Br)o1	CYP2C9 inhib 51, CYP2C19 inhib 58
O=C(Oc1ccccc1)c1ccccc1OS(=O)(=O)c1ccccc1	CYP2C9 inhib 59
CSc1nc2ccc(NC(=O)CSc3nnc(N)s3)cc2s1	CYP2C9 inhib 70.7
COc1cccc(-c2nnn(CC(=O)Nc3cc(OC)c(NC(=O)c4ccco4)cc3OC)n2)c1	CYP2C9 inhib 54
CCN(CC)CCN1C(=O)C(=O)/C(=C(/O)c2ccncc2)C1c1ccccc1 (stereo not given)	none
CCCOc1ccc(N2C(=O)C3ON(c4ccccc4)C(CCC)C3C2=O)cc1 (stereo not given)	CYP2C9 inhib 52.5

Bioassay records from PubChem BioAssay.
